# Measurements from PubChem BioAssay (EPA / NIEHS).
# Results filed as inconclusive are left out. More than one record can exist for a structure, and the calls need not agree. Active and inactive are the calls of the source. The calls were made as follows, unless noted: active = hit-call score of the fitted dose curve at least 0.9, where 1 is the maximum; inactive = score below 0.9.
# How the values were obtained:
# [1] = TOX21_p53_BLA_p2_viability: Viability Assessment in the Tox21 HCT-116 p53 Agonism Beta-lactamase Assay, Phase 2 (AID 2283591; active = hit-call score of the fitted dose curve at least 0.9, where 1 is the maximum;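 also: compound exposure lasted 16 h at 37 °C; actives lower the ATP signal meaning cytotoxicity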)
# How it was run: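 HCT116 p53-bla cells, 4000/well, dosed after 5 h plating (217-fold dilution of DMSO stocks) and incubated 16 h at 37C. Viability taken as cellular ATP by CellTiter-Glo luminescence after 30 min RT; signal loss marks cytotoxicity.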
# [2] = target: Cellular tumor antigen p53 (Homo sapiens) (UniProt P04637); experiment: TOX21_p53_BLA_p2_ratio: Tox21 HCT-116 p53 Agonism Beta-lactamase Assay, Ratio, Phase 2 (AID 2283592; active = hit-call score of the fitted dose curve at least 0.9, where 1 is the maximum)
# How it was run: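 Ratio endpoint: beta-lactamase cleavage of CCF4-AM, blue (460 nm) over green (530 nm). HCT116 reporter line; 16 h treatment, 37C; substrate 2 h RT.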
# [3] = TOX21_p53_BLA_p3_viability: Viability Assessment in the Tox21 HCT-116 p53 Agonism Beta-lactamase Assay, Phase 3 (AID 2283593; active = hit-call score of the fitted dose curve at least 0.9, where 1 is the maximum;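 also: cells exposed to compound for 16 h before reading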)
# How it was run: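 HCT116 cells, 4000/well, dosed 5 h after plating by pin transfer (217-fold dilution from DMSO stock) and incubated 16 h at 37C, 5% CO2. Viability read as ATP luminescence with CellTiter-Glo after 30 min at room temperature.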
# [4] = target: Cellular tumor antigen p53 (Homo sapiens) (UniProt P04637); experiment: TOX21_p53_BLA_p3_ratio: Tox21 HCT-116 p53 Agonism Beta-lactamase Assay, Ratio, Phase 3 (AID 2283596; active = hit-call score of the fitted dose curve at least 0.9, where 1 is the maximum)
# How it was run: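 Cells were seeded at 4000/well, rested 5 h at 37C, then dosed with DMSO compound solutions (217-fold dilution) for 16 h. CCF4-AM substrate was loaded for 2 h at room temperature, and the 460/530 nm emission ratio was fitted for gain of signal versus DMSO.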
# [5] = TOX21_p53_BLA_p4_viability: Viability Assessment in the Tox21 HCT-116 p53 Agonism Beta-lactamase Assay, Phase 4 (AID 2283597; active = hit-call score of the fitted dose curve at least 0.9, where 1 is the maximum;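 also: hits lower the luminescence signal meaning cytotoxicity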)
# How it was run: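 Cytotoxicity was inferred from loss of CellTiter-Glo luminescence. HCT116 cells had been dosed with compounds after 5 h plating, incubated 16 h at 37C and 5% CO2, and exposed to the CCF4-AM substrate for 2 h.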
# [6] = TOX21_p53_BLA_p5_viability: Viability Assessment in the Tox21 HCT-116 p53 Agonism Beta-lactamase Assay, Phase 5 (AID 2283600; active = hit-call score of the fitted dose curve at least 0.9, where 1 is the maximum)
# How it was run: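 Luciferase-coupled ATP quantitation of cells treated for 16 h (37C, 5% CO2) with test chemicals delivered in DMSO via a 217-fold dilution; 4000 cells/well; reagent incubated 30 min at room temperature before luminescence reading.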
# [7] = target: Cellular tumor antigen p53 (Homo sapiens) (UniProt P04637); experiment: TOX21_p53_BLA_p4_ratio: Tox21 HCT-116 p53 Agonism Beta-lactamase Assay, Ratio, Phase 4 (AID 2283601; active = hit-call score of the fitted dose curve at least 0.9, where 1 is the maximum)
# How it was run: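 HCT-116 p53 beta-lactamase reporter cells (4000/well) preincubated 5 h, then compound (217-fold dilution of DMSO stock) for 16 h at 37C. CCF4-AM substrate added 2 h at room temperature; 460/530 nm emission ratio fitted upward versus DMSO.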
# [8] = CCTE_Shafer_MEA_dev_firing_rate_mean: CCTE's Neural Network Formation Assay for Mean Firing Rate, Shafer Lab (AID 2284031)
# How it was run: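 Spike frequency (spikes/recording length, averaged over active electrodes) was recorded on days 5, 7, 9 and 12 and collapsed to AUC; rat cortical cultures received compound continuously over 12 days of network development.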
# [9] = CCTE_Shafer_MEA_dev_per_burst_spike_percent: CCTE's Neural Network Formation Assay for Percent of Spikes in a Burst, Shafer Lab (AID 2284032)
# How it was run: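 Value is trapezoidal AUC over recordings on days 5, 7, 9 and 12 of the well-mean fraction of spikes falling in single-electrode bursts; rat cortical cultures exposed continuously from plating, treatment renewed DIV 5 and 9, fitted downward against DMSO.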
# [10] = CCTE_Shafer_MEA_dev_burst_rate: CCTE's Neural Network Formation Assay for Burst Rate, Shafer Lab (AID 2284042)
# How it was run: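 Cells plated, treated day 0; recorded DIV 5, 7, 9, 12; fed and re-treated DIV 5, 9. Endpoint: bursts per recording time, active-electrode well mean, trapezoidal AUC, fitted in decreasing direction against DMSO baseline.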
# [11] = CCTE_Shafer_MEA_dev_per_burst_interspike_interval: CCTE's Neural Network Formation Assay for Burst Interspike Interval, Shafer Lab (AID 2284044)
# How it was run: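 Rat cortical primary cultures, 16 electrodes/well; compound from plating, renewed with full media change DIV 5 and 9. Spikes via adaptive detector; per-burst ISI well-mean over active bursting electrodes; AUC of DIV 5/7/9/12 recordings; loss-direction fit vs DMSO.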
# [12] = CCTE_Shafer_MEA_dev_burst_duration_mean: CCTE's Neural Network Formation Assay for Mean Burst Duration, Shafer Lab (AID 2284045);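 as to AC50: curve fitted for loss meaning shorter burst duration than DMSO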
# How it was run: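 Rat cortical cultures, 1.5 x 10^5 cells/well with laminin drop; continuous dosing days 0–12, media plus treatment refreshed DIV 5, 9. AxIS adaptive spike detection; mean single-electrode burst duration, AUC over four recordings, negative direction vs DMSO.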
# [13] = CCTE_Shafer_MEA_dev_interburst_interval_mean: CCTE's Neural Network Formation Assay for Mean Interburst Interval, Shafer Lab (AID 2284046);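 also: well-mean interburst interval of bursting electrodes as AUC over four recording days; curve fitted for decrease in interburst interval relative to DMSO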
# How it was run: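 Developing rat cortical networks on 48-well MEAs receive compound from the day of plating. Burst intervals from each active electrode are averaged per well, and AUC over the recording days is fitted in the negative direction against DMSO.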
# [14] = CCTE_Shafer_MEA_dev_inter_network_spike_interval_mean: CCTE's Neural Network Formation Assay for Mean Inter-network Spike Interval, Shafer Lab (AID 2284047)
# How it was run: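 Rat cortical cultures, 1.5 x 10^5 cells/well on 48-well MEA plates; continuous exposure days 0–12, medium and compound refreshed DIV 5, 9. Mean time between consecutive network-spike peaks; AUC across DIV 5/7/9/12; DMSO baseline, negative fitting direction.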
# [15] = CCTE_Shafer_MEA_dev_network_spike_number: CCTE's Neural Network Formation Assay for Number of Network Spikes, Shafer Lab (AID 2284048);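 also: synchronized bursts across electrodes counted on days 5 7 9 12 and integrated as AUC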
# How it was run: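 Rat cortical primary cultures on 48-well MEA (16 electrodes/well); continuous exposure DIV 0–12, full medium and treatment exchange DIV 5, 9. Readout: network spike count, AxIS adaptive detection, recordings DIV 5/7/9/12 collapsed to AUC; loss-of-signal fit, DMSO baseline.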
# [16] = CCTE_Shafer_MEA_dev_network_spike_peak: CCTE's Neural Network Formation Assay for Mean Number of Electrodes in Network Spike, Shafer Lab (AID 2284049)
# How it was run: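 Network-spike peak electrode count from recordings on days 5, 7, 9 and 12 was combined as trapezoidal area under the curve. Rat cortical cultures were treated continuously from plating, with compound renewed at each feed (DIV 5, 9); fits versus DMSO.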
# [17] = CCTE_Shafer_MEA_dev_spike_duration_mean: CCTE's Neural Network Formation Assay for Mean Spike Duration, Shafer Lab (AID 2284051);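 also: mean network spike duration pooled as area under curve over DIV 5 to 12 recordings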
# How it was run: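 Readout is the average length of network spikes, clustered firing across electrodes, summed over DIV 5, 7, 9 and 12 as area under the curve. Neurons from rat cortex developed networks on MEA plates under continuous 12-day exposure.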
# [18] = CCTE_Shafer_MEA_dev_network_spike_duration_std: CCTE's Neural Network Formation Assay for Standard Deviation of Network Spike Duration, Shafer Lab (AID 2284052);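 also: area under curve of spike duration SD across recording days 5 to 12; hits are decreases in network spike duration SD versus DMSO vehicle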
# How it was run: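 Read-out is the trapezoidal area-under-the-curve across recordings made on days 5, 7, 9 and 12, fitted in the negative direction against DMSO baseline. Neurons were primary rat cortical cells treated from day 0, with treatment renewed at each feed.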
# [19] = CCTE_Shafer_MEA_dev_per_network_spike_spike_number_mean: CCTE's Neural Network Formation Assay for Mean Number of Spikes in a Network Spike, Shafer Lab (AID 2284053)
# How it was run: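 Continuous twelve-day exposure of developing rat cortical networks grown over 16 microelectrodes per well; spontaneous firing is captured at four time points, and the per-network-spike spike number is integrated over development by trapezoidal AUC.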
# [20] = CCTE_Shafer_MEA_dev_per_network_spike_spike_percent: CCTE's Neural Network Formation Assay for Percent of Spikes in a Network Spike, Shafer Lab (AID 2284054)
# How it was run: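 Read-out: percent of spikes falling in a 0.05 s window at network-spike peak, from spontaneous MEA recordings on days 5, 7, 9 and 12; trapezoidal AUC; loss of signal versus DMSO. Rat cortical cultures, compound present throughout.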
# [21] = CCTE_Shafer_MEA_dev_LDH: CCTE's Lactate Dehydrogenase Assay for Cytotoxicity in the Neural Network Formation Assay, Shafer Lab (AID 2284068; active = hit-call score of the fitted dose curve at least 0.9, where 1 is the maximum;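 also: exposure for twelve days from plating with re-dosing on DIV 5 and 9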)
# How it was run: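 Cytotoxicity companion to network-formation recordings: rat cortical neurons received compound over 12 days of development, re-dosed at DIV 5 and 9 feeds. Viability was inferred from LDH enzyme activity relative to DMSO.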
# [22] = CCTE_Shafer_MEA_dev_AB: CCTE's Alamar Blue Assay for Cytotoxicity in the Neural Network Formation Assay, Shafer Lab (AID 2284083; active = hit-call score of the fitted dose curve at least 0.9, where 1 is the maximum;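 also: resazurin reduction fluorescence as viability of cultured neurons; twelve days of exposure from plating with re-dosing on DIV 5 and 9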)
# How it was run: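 Fluorescent resazurin reduction serves as the viability read-out, with DMSO as negative control and baseline. Cells were primary rat cortical neurons grown on MEA plates and dosed from day 0 to day 12, treatment renewed on DIV 5 and 9.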
# [23] = CCTE_Shafer_MEA_dev_mutual_information_norm: CCTE's Neural Network Formation Assay for Mutual Information Normalization, Shafer Lab (AID 2284091)
# How it was run: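 Neurons from rat cortex were seeded at 1.5 x 10^5 cells/well onto PEI-coated MEAs in a laminin drop, then exposed to compound from day 0 for twelve days. Network recordings on four days gave mutual information, summarised by AUC relative to DMSO.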
# [24] = CCTE_Shafer_MEA_dev_correlation_coefficient_mean: CCTE's Neural Network Formation Assay for Mean Correlation Coefficient, Shafer Lab (AID 2284093)
# How it was run: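 Read-out: well-mean correlation coefficient of spike trains between electrode pairs, collapsed over four recording days as trapezoidal area-under-the-curve. Developing rat cortical neuron networks grown on MEAs received test chemical continuously from plating.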
# [25] = IUF_NPC1b_proliferation_BrdU_72hr: Leibniz Research Institute for Environmental Medicine (IUF) 72-hour Neural Progenitor Cell Bromodeoxyuridine (BrdU) Proliferation Assay (NPC1b) (AID 2284207)
# How it was run: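 Luminescent BrdU ELISA measured DNA synthesis during the last 16 h of a 72 h exposure of primary human neural progenitor spheres grown with EGF and FGF. Signal was fitted relative to DMSO controls.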
# [26] = IUF_NPC1a_proliferation_area_72hr: Leibniz Research Institute for Environmental Medicine (IUF) 72-hour Neural Progenitor Cell Proliferation Area Assay (NPC1a) (AID 2284208)
# How it was run: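 Read-out: increase in sphere area over 72 h by automated phase-contrast imaging, fitted in positive direction versus DMSO baseline. One hNPC sphere (0.25-0.35 mm) per well in EGF/FGF medium; growth-factor withdrawal served as positive control.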
# Sequence of Cellular tumor antigen p53 (Homo sapiens) (P04637 whole entry, looked up): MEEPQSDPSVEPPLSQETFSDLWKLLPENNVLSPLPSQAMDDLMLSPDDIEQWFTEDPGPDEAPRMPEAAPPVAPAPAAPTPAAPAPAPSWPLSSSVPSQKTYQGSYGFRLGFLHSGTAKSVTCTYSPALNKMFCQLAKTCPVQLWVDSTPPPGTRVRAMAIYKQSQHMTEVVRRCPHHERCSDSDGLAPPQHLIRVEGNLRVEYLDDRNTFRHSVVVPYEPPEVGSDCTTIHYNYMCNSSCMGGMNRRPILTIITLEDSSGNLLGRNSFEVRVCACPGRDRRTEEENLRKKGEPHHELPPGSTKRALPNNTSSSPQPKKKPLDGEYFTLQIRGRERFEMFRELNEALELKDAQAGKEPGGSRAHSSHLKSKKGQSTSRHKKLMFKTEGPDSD
smiles,measurement,setting,value
C[C@H](CS)C(=O)N1CCC[C@H]1C(=O)O,outcome,[1],inactive
same,outcome,[2],inactive
same,outcome,[3],inactive
same,outcome,[4],inactive
same,outcome,[5],inactive
same,outcome,[6],inactive
same,outcome,[7],inactive
same,outcome,[8],inactive
same,outcome,[9],inactive
same,outcome,[10],inactive
same,outcome,[11],inactive
same,AC50,[12],21.6 µM (active)
same,outcome,[12],inactive
same,outcome,[13],inactive
same,outcome,[14],inactive
same,outcome,[15],inactive
same,outcome,[16],inactive
same,outcome,[17],inactive
same,outcome,[18],inactive
same,outcome,[19],inactive
same,outcome,[20],inactive
same,outcome,[21],inactive
same,outcome,[22],inactive
same,outcome,[23],inactive
same,outcome,[24],inactive
same,outcome,[25],inactive
same,outcome,[26],inactive
